SMN2 splice enh = qHTS Assay for Enhancers of SMN2 Splice Variant Expression; 2.8% of 210,000 active; AID 1458, 2008; HEK293 SMN2-luciferase splicing reporter, luminescence, 30-36 h; Potency, µM (highest dose often 46.1 µM), for the others: at the highest dose activity change, positive = activation, hits mostly activators; further: % of control where 0% means no effect; nearly all actives have a fitted effect of over 55% in size
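HEK293 cells carry an SMN2 minigene-luciferase reporter in which exon 7 inclusion puts luciferase in frame. Cells were seeded at 2000 cells/well, attached for 10-12 hours, then exposed to compounds for 30-36 hours at 37C before ONE-Glo luminescence.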
KinaseGlo FLuc = Counterscreen for Luciferase (Kinase-Glo TM) Inhibition. 0.28% of 200,000 active. Potency, µM (highest dose often 38.3 µM), for inactives: at the highest dose activity change, negative = inhibition, hits mostly inhibitors. Luciferin 4-monooxygenase (Photuris pensylvanica), Q27757. Kinase-Glo luciferase, ATP luminescence, 8 min. AID 1379, 2008; further: on the % scale 0 is the no-effect control and ±100 the full control effect; nearly all actives have a fitted effect of over 60% in size
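Compounds were added to a substrate mix at pH 7.2 (50 mM imidazole, 10 uM ATP, within the enzyme's linear range), followed by Kinase-Glo detection reagent; luminescence was measured after 8 minutes at ambient temperature.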
ELG1 genotoxic = qHTS screen for small molecules that induce genotoxicity in human embryonic kidney (HEK293T) cells expressing luciferase-tagged ELG1; AID 504466, 2011; HEK293T ELG1-luciferase reporter, luminescence, 16 h; Potency, µM (highest dose often 46 µM), for inactives: top-dose activity change, positive = activation, hits mostly activators; 1.3% of 330,000 active; further: % of control where 0% means no effect; nearly all actives have a fitted effect of over 60% in size
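Quantitative HTS format in 1536-well plates. HEK293T ELG1-luciferase reporter cells receive test compound and are incubated 16 hr at 37 °C, 5% CO2; ONE-Glo added, 30 min room temperature, then luminescence read.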
Rab9 prom act = qHTS Assay for Rab9 Promoter Activators. Huh7 Rab9 promoter-luciferase reporter, luminescence, 24 h. Potency, µM (series often up to 9.22 µM), without a hit: at the highest dose activation, negative = inhibition, usual class: activators. 2.8% of 320,000 active; further: % of control where 0% means no effect; nearly all actives have a fitted effect of over 60% in size
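Quantitative HTS format; Huh7 Rab9-luciferase reporter cells (1500/well) receive compound 2 h post-plating, incubate 24 h at 37 °C, then get luciferase reagent for 10 min before luminescence reading.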
FLuc modulator = qHTS profiling assay for firefly luciferase inhibitor/activator using purifed enzyme and Km concentrations of substrates (counterscreen for miR-21 project). purified FLuc, Km substrates, luminescence inhibition. Potency, µM (doses to about 57.5 µM), inactives show top-dose activity change, negative = inhibition, hits mostly inhibitors. Luciferin 4-monooxygenase (Photinus pyralis), P08659. 6.9% of 360,000 active;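 further: plate controls were vehicle for no effect and reference inhibitor for full effect; nearly all actives have a fitted effect of over 55% in size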
Target sequence (P08659 whole entry, looked up): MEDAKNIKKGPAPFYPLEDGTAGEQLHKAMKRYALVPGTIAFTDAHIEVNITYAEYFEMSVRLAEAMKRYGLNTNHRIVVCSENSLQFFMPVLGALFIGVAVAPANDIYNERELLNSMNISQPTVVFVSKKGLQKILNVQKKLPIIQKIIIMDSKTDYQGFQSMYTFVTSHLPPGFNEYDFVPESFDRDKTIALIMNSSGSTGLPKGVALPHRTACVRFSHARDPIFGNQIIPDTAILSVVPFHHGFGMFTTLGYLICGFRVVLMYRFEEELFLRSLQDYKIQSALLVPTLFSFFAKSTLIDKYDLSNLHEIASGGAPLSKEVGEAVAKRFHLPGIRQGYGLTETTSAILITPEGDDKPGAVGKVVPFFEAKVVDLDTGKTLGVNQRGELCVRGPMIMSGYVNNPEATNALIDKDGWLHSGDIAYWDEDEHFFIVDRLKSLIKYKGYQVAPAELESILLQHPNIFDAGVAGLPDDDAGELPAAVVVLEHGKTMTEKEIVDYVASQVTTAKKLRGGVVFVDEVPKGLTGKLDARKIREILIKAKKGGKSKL
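Purified P. pyralis luciferase (10nM final) with 10uM D-luciferin and 10uM ATP (Km levels) in 50mM Tris acetate pH 7.5, 10mM Mg acetate, 0.01% Tween-20, 0.05% BSA; qHTS 6-point titration, ~60 µM downward; luminescence read.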
NPC1 prom act = qHTS Assay for NPC1 Promoter Activators. Huh7 NPC1 promoter luciferase reporter, 24 h. 2.4% of 320,000 active. Potency, µM (series often up to 9.22 µM), without a hit: at the highest dose activation, most hits filed as activators; further: % of control where 0% means no effect; nearly all actives have a fitted effect of over 60% in size
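Huh7 cells stably carrying NPC1 promoter–luciferase, plated in Opti-MEM with 10% FBS for 2 h, were exposed to compound in DMSO for 24 h at 37 °C; luciferase reagent was added for 10 min and luminescence read.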
The depositor's hits bear a star; ? = inconclusive; · = no result given; [ ] = another dose, or the depositor's remark. In the library only some 7.5% were active in any assay of this set; here they are far more common. The call rests on the fitted dose curve; in most records, active means well fitted curve in the direction sought with a large enough effect; inconclusive means small, poorly fitted or top-dose-only effect, or another doubt; inactive means no such curve, though single readings can be large; an effect the other way counts as inactive or inconclusive. Potency means the concentration at half of the fitted maximal effect.

SMILES	SMN2 splice enh	KinaseGlo FLuc	ELG1 genotoxic	Rab9 prom act	FLuc modulator	NPC1 prom act
Cc1cc(C)c2c(N)c(C(=O)Nc3ccc(F)cc3)sc2n1	·	·	?	0.5µM*	1.5µM*	0.71µM*
Cc1sc(-c2cc3ccccc3oc2=O)nc1-c1ccc(Cl)cc1	·	·	·	·	-3%	·
COc1ccc(/C(C)=N/NC(=O)c2ccc(NS(=O)(=O)c3cccs3)cc2)cc1	·	·	2%	-3%	21µM*	2%
COc1ccccc1/C=N\Nc1ccccc1[N+](=O)[O-]	·	·	9.2µM*	2µM*	1.9µM*	?
COc1ccc2c(c1)c(=O)oc1c(C)c(OCC(=O)N3CCc4ccccc4C3)ccc12	-18%	-7%	2%	7%	-13%	-2%
CCC(O)c1cc2c(cc1NC(=O)c1ccccc1F)OCCO2 (configuration not stated)	·	·	·	·	-7%	·
COc1ccc(N=C2S/C(=C\c3cc(C)n(C)c3C)C(=O)N2C)cc1	-14%	-2%	10%	0%	0%	-4%
O=[N+]([O-])c1ccc(C23CC4CC(CC(O)(C4)C2)C3)cc1	·	·	16%[9.26 µM]	1.6µM*	11µM*	2.8µM*
Cc1cccc(C)c1-n1c(C)cc(/C=N/NC(=O)c2ccncc2)c1C	2%	-1%	3%	0%	-23%	0%
CC(=O)c1ccc(OC(=O)CCNC(=O)c2ccccc2)cc1	·	·	3%	·	·	·
c1cc(CSc2nnc(-c3ccc4c(c3)OCO4)o2)ccn1	6%	0%	12%	2.5µM*	?	2.5µM*
CC(C)(C)OC(=O)CN1C(=O)S/C(=C\c2ccc(-c3cccc(C(=O)O)c3)o2)C1=O	·	·	?	3.2µM*	15µM*	?
CC(/C=C/c1ccc2c(c1)OCO2)=N\NC(=O)c1cccc([N+](=O)[O-])c1	-23%	-3%	3%	-6%	-8%	1%
CC1(C)CC(=O)c2sc(N3CCCCC3)nc2C1	-8%	-8%	?	?	?	?
COc1ccccc1Nc1ncc2c(n1)CCN(CC(C)C)C2	·	·	·	·	21µM*	·
COC(=O)c1ccc(-c2cc3onc(-c4ccccc4)c3c(=O)n2C)cc1	·	·	?	28%	4.3µM*	?
Cc1ccc(CSc2ccc(-c3ccco3)nn2)cc1	11µM*	-14%	?	2.8µM*	4.8µM*	3.5µM*
COc1cccc(NC(=O)c2cccc(Cl)c2)c1	·	·	2.1µM*	2µM*	3.4µM*	2.5µM*
COc1ccc(C(=O)Nc2ccccc2C(=O)Nc2ccccn2)cc1	·	·	15%	?	6µM*	?
CC1=C(c2ccc(C)cc2)[N+](=O)C(C)(C)N1[O-]	·	-9%	?	4µM*	9.5µM*	25%
CC(=O)Nc1cc2nn(-c3ccccc3)nc2cc1Cl	11µM*	-3%	1.3µM*	0.5µM*	1.5µM*	0.56µM*
CCCOc1ccc(/C=N/Nc2cccc([N+](=O)[O-])c2)c(O)c1	?	-2%	?	?	?	?
C=CCOC(=O)N[C@@H](CCc1ccccc1)C(C(C)=O)C(C)=O	2%	-2%	·	·	·	·
CCOc1ccc(NC(=O)NC(CC)Cn2nnc3ccccc3c2=O)cc1 (configuration not stated)	?	·	·	·	-7%	·
CC1(C)Cc2ccccc2C(N/N=C/c2ccc(Cl)cc2)=N1	-8%	2%	-5%	-3%	17µM*	-2%
SMILES	SMN2 splice enh	KinaseGlo FLuc	ELG1 genotoxic	Rab9 prom act	FLuc modulator	NPC1 prom act
COc1cccc2cc(-c3nc(-c4cccs4)no3)c(=O)oc12	-8%	·	·	·	0.076µM*	·
O=C(CN1C(=O)C2(SCC(=O)N2c2cccc(Cl)c2)c2ccccc21)NC1CCCCC1 (configuration not stated)	·	·	·	·	6%	·
c1ccc(CCc2nc(-c3ccccn3)no2)cc1	11µM*	2%	?	2.2µM*	13µM*	3.2µM*
COc1cc(C(=O)NCCOc2ccccc2C)c(Br)c(OC)c1OC	-6%	-3%	-1%	3%	4%	1%
O=c1c2cc3c(cc2n(Cc2ccccc2)c(=O)n1Cc1nc(-c2ccccc2)no1)OCO3	·	·	·	·	-1%	·
C=CCn1c(-c2cccc3ccccc23)n[nH]c1=S	-25%	1%	-1%	-22%	3%	0%
COc1ccc(N(C)C(=O)c2nn(-c3ccc(C)cc3)c(=O)n(C)c2=O)c(OC)c1	·	·	·	·	3%	·
O=c1c(-c2ccc(Br)cc2)coc2c(CN3CCOCC3)c(O)ccc12	-9%	-2%	8%	-6%	-21%	0%
Cc1ccc(NS(=O)(=O)c2ccc3[nH]c4c(c3c2)CCCC4)cc1N(C)C	·	·	·	·	-11%	·
COc1ccc(NC(=O)CN(C)C(=O)CNC(=O)c2sc3ccccc3c2Cl)cc1	·	·	?	?	3µM*	?
CC(C)c1ccc(OC(=O)c2cc(-c3ccc4c(c3)OCCO4)on2)cc1	·	·	·	·	-19%	·
C/C(=N\Nc1ccccc1[N+](=O)[O-])c1ccc(N2CCOCC2)cc1	?	-12%	?	3.2µM*	3.4µM*	2.8µM*
O=C(N/N=C/c1ccc([N+](=O)[O-])o1)c1cc(-c2ccc(-c3ccccc3)cc2)nc2ccccc12	2.5µM*	11µM*	?	?	0.15µM*	?
CCn1c(Cn2nnc(-c3ccccc3)n2)nnc1SCC(=O)Nc1ccc(C(C)=O)cc1	14%	-8%	14%	24%	19µM*	?
COc1ccc(CCNC(=O)c2c(C)oc3nc(C)nc(N4CCOCC4)c23)cc1OC	·	·	·	·	4%	·
CCOC(=O)c1scc(-c2ccccc2)c1S(=O)(=O)N1CCN(c2ccc(Cl)cc2)CC1	·	·	·	·	1%	·
COc1cccc([C@@H]2Oc3ccc(OC)cc3C(=O)[C@H]2OC(=O)NCc2ccco2)c1	?	1%	·	·	·	·
CCOc1ccc(CC(=O)Nc2cccc(-c3nc4cccnc4s3)c2C)cc1	·	·	·	·	1%	·
CN(C)c1ccc(C(=O)OCC(=O)NC2CCCCCC2)cc1	-5%	-1%	-7%	0%	-3%	-4%
COc1ccc(-c2cn3c(n2)sc2cc(C(=O)Nc4cccc(SC)c4)ccc23)cc1	·	·	·	·	-13%	·
CCN(CC)C(=N)/C(C#N)=N/Nc1ccc(C)cc1	·	·	?	2µM*	9.5µM*	2µM*
O=C(Nc1nnc(S(=O)(=O)N2CCN(c3ccc(F)cc3)CC2)s1)c1ccco1	·	·	5%	3%	19µM*	1%
CCOC(=O)c1sc2nc3n(c(=O)c2c1C)CCC3	-8%	0%	11%	15%	?	1%
Cc1nnc(N2C(=O)c3oc4ccccc4c(=O)c3C2c2ccc(F)cc2)s1 (configuration not stated)	-14%	·	·	·	1%	·
COc1cc2cc3c(N)c(C(=O)NCc4ccco4)sc3nc2cc1OC	·	·	?	?	11µM*	?

Screens (PubChem BioAssay)
